Screening results (PubChem BioAssay)
An excerpt weighted towards active compounds, which were near 2.1% of everything screened.
Rce1 inh – blocks yeast Ras-converting enzyme | AID 2563 | 290,000 compounds, 0.27% hits | calls only | yeast membranes, quenched prenylated peptide cleavage fluorescence | Q03530;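 active means fall in fluorescence gain of 50% or more versus controls, with final raw signal at or below 3038400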
Target sequence (Q03530 whole entry, looked up): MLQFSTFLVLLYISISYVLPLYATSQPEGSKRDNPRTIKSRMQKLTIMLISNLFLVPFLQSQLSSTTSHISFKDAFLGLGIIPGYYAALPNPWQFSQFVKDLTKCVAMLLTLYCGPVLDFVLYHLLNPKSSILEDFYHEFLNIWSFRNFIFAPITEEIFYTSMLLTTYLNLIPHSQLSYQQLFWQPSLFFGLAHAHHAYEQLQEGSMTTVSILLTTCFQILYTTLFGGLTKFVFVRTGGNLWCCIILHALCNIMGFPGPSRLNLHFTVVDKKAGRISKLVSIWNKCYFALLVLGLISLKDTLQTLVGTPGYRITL
ADAM10 inh – inhibits human ADAM10 | O14672 | recombinant ADAM10, EDANS/DABCYL FRET peptide cleavage, 3 h | inhibition, % at 7 µM | 370,000 compounds, 0.62% hits;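 active means inhibition above a per-campaign cutoff equal to the mean of compounds falling between control-based bounds plus 3 SD, cut at about 20% in these data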
ADAM17 inh – inhibits human ADAM17. recombinant ADAM17, EDANS/DABCYL FRET peptide cleavage. inhibition, % at 6.95 µM. 370,000 compounds, 0.83% hits. AID 720648;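 active means inhibition above the mean of compounds lying between control limits plus 3 SD, set per campaign, cut at about 8.5% in these data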
PLC-gamma1 inh – blocks human PLC-gamma1 enzyme activity; purified PLC-gamma1, fluorogenic substrate, fluorescence; inhibition, % at 12.2 µM; 370,000 compounds, 0.84% hits; AID 720700; in the data active means inhibition above about 9.5%
PLCb3 inh – PLC-beta3 (human) inhibition, primary screen | Q01970 | 370,000 compounds, 0.18% hits | Purified PLC-beta3, fluorogenic substrate, fluorescence | inhibition, % at 12.2 µM | AID 720704; in the data active means inhibition above about 11%
ADAM10 confirm – human ADAM10 inhibition, confirmation. shares compounds with ADAM10 inh. ADAM10 QFRET peptide cleavage, EDANS fluorescence. inhibition, % at 6.95 µM. 2,100 compounds, 1% hits. AID 743208;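 active means inhibition above about 20% chosen separately for each screening run, limit read from the data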
ADAM17 ctr – counter-screen for ADAM10 exosite inhibitors: inhibitors of human ADAM17. AID 743214. ADAM17 QFRET peptide cleavage, EDANS fluorescence. inhibition, % at 6.95 µM. 2,100 compounds, 0.5% hits. shares compounds with ADAM10 inh;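 active means mean triplicate inhibition above the solvent-only control wells' mean plus 3 SD, cut at about 12% in these data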
ADAM10 ctr – inhibits human ADAM10 in ADAM17 exosite counter-screen; shares compounds with ADAM17 inh; recombinant ADAM10, EDANS/DABCYL FRET peptide cleavage, 3 h; inhibition, % at 6.95 µM; 2,900 compounds, 47% hits; AID 743256;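 active means mean inhibition over the triplicate runs exceeds the activity threshold set in the earlier primary screen, cut at about 20% in these data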
ADAM17 confirm – confirmation of inhibitors of human ADAM17; 2,900 compounds, 65% hits; recombinant ADAM17, EDANS/DABCYL QFRET peptide cleavage; AID 743257; shares compounds with ADAM17 inh; inhibition, % at 6.95 µM;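 active means mean inhibition across replicates above the hit cutoff set in the primary screen, cut at about 8.5% in these data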
Numbers stand for hits; - = inactive; . = not tested or not shown.

SMILES	Rce1 inh	ADAM10 inh	ADAM17 inh	PLC-gamma1 inh	PLCb3 inh	ADAM10 confirm	ADAM17 ctr	ADAM10 ctr	ADAM17 confirm
C=CCSc1nc2c(c(C3CC=CCC3)c1C#N)CCC2 (configuration not stated)	-	-	-	-	-	.	.	.	.
Cc1cc(C)c(NC(=O)COC(=O)c2cccc3c2C(=O)c2ccccc2C3=O)c(C)c1	-	-	-	-	-	.	.	.	.
CCc1cccc(C)c1NC(=O)CN1CCN(S(=O)(=O)c2ccc(C(C)(C)C)cc2)CC1	-	24	10.0	-	-	-	-	-	-
CCC(CO)Oc1cc(NCc2ccc(Cl)cc2)c2ncn(C(C)C)c2c1 (configuration not stated)	.	-	-	-	-	.	.	.	.
O=C(c1ccc(Cl)c(Cl)c1)N1CCC(=O)N(C(COCc2ccc(Cl)cc2)Cc2ccccc2)CC1 (configuration not stated)	-	20.5	9.5	12.1	-	-	-	33.9	15.7
CCOC(=O)CC1(C)Sc2ccccc2N1S(=O)(=O)c1ccc(C)cc1 (configuration not stated)	.	-	-	-	-	.	.	.	.
COc1ccc(C(=O)NC(=S)Nc2ccc(Cc3ccncc3)cc2)cc1	-	36	9.0	-	-	-	-	23	11
Oc1c(C(Nc2nccs2)c2ccc(C(F)(F)F)cc2)ccc2cccnc12 (configuration not stated)	-	-	-	-	-	.	.	.	.
O=C(CSc1nc2ccccc2[nH]1)Nc1nc(-c2cccc(Br)c2)cs1	-	50	23	-	-	23	-	40	24
CC(C)(C)OC(=O)COc1ccc(/C=N/NC(=O)CN2CCCCC2)cc1	-	-	-	-	-	.	.	.	.
OC(CSc1ccccc1Cl)CN1CCN(c2ccc(F)cc2)CC1 (configuration not stated)	.	-	-	-	-	.	.	.	.
O=C(Nc1ccccc1)OCC1COC(c2ccccc2)(c2ccccc2)O1 (configuration not stated)	.	25	11	-	-	-	-	24	12
COc1ccc(/C=C/CN2CCCC(CO)(Cc3cccc(Cl)c3)C2)cc1 (configuration not stated)	-	-	-	-	-	.	.	.	.
COC1=Nc2ccccc2/C=C\c2ccccc21	.	-	-	-	-	.	.	.	.
COc1cc2c(cc1NC(=O)C(C)Sc1ccc(NC(C)=O)cc1)oc1ccccc12 (configuration not stated)	-	46.9	21.8	-	-	-	-	31.5	17.5
CCOC(=O)[C@]12CCCCC/C=C\1N(Cc1ccc(OC)cc1)C(=O)[C@H]2CC(=O)NCc1cccc(C(F)(F)F)c1	.	21	11	-	-	-	-	34	14
O=C(/C=C/c1ccc(Cl)cc1Cl)NCCSc1ccccc1	-	24.6	10.5	-	-	-	-	23.4	16.8
O=C1c2ccccc2C(=O)c2c(O)c(O)cc(O)c21	.	-	-	-	-	.	.	.	.
N#CC1=C(N)NC(SCC(=O)Nc2ccc(Br)cc2)=C(C#N)C12CCCCC2	-	21.7	11.4	-	-	-	-	29.8	19.5
COc1ccccc1C(CCN(Cc1cccs1)C(C)=O)c1ccco1 (configuration not stated)	-	-	-	-	-	.	.	.	.
O=C1/C(=C\c2cccs2)N=C(c2cccs2)N1Nc1ccccc1	-	-	-	-	-	.	.	.	.
Cc1ccc(C)c(Cn2nnc3c(=O)[nH]c(C4CCN(S(=O)(=O)c5ccc(S(=O)(=O)NC6CC6)cc5)CC4)nc32)c1	-	24.6	11.3	-	-	-	-	38.5	20.6
Cc1ccc(S(=O)(=O)NCC2CCN(C(=O)C(=O)c3cccs3)CC2)cc1	.	-	-	-	-	.	.	.	.
COc1cccc(CN(C(=O)Cc2c[nH]c3ccccc23)C(C(=O)NC2CCCCC2)c2ccc(C)o2)c1 (configuration not stated)	-	22	11	-	-	-	-	33	16
Cc1cc(C)c(Nc2cc(S(=O)(=O)O)c(N)c3c2C(=O)c2ccccc2C3=O)c(C)c1	.	23.3	8.7	-	-	-	-	36.0	17.4
SMILES	Rce1 inh	ADAM10 inh	ADAM17 inh	PLC-gamma1 inh	PLCb3 inh	ADAM10 confirm	ADAM17 ctr	ADAM10 ctr	ADAM17 confirm
CN(NC1CC(=O)N(c2ccccc2)C1=O)c1ccccc1 (configuration not stated)	.	-	-	-	-	.	.	.	.
O=c1[nH]c(-c2ccccc2)cn1C1CCN(Cc2ccc(-c3nc4ccc(Br)cc4nc3-c3ccccc3)cc2)CC1	.	-	-	-	-	.	.	.	.
COc1ccc(CNc2nc(-c3ccccc3)nc3ccccc23)cc1OC	-	22	13	-	-	-	-	24	17
O=C1Nc2ccccc2N(O)N1c1cc(-c2ccc(Cl)cc2)[nH]n1	.	-	-	-	-	.	.	.	.
COCC(=O)N(c1ccc(C(C)(C)C)cc1)C(C(=O)NC(C)(C)C)c1cccnc1 (configuration not stated)	.	-	-	-	-	.	.	.	.
COc1ccc(C(c2c[nH]c3ccccc23)c2c[nH]c3ccccc23)cc1O	-	30.9	11.4	-	-	-	-	42.6	20.2
O=[N+]([O-])c1ccccc1-c1nc(-c2ccc(Br)o2)no1	-	23	-	-	-	-	-	.	.
Nc1nc2nccc(-c3ccco3)n2n1	.	-	-	-	-	.	.	.	.
CCOC(=O)[C@@]12CN(C(=O)OC(C)(C)C)CC=C1N(Cc1ccc(OC)cc1)C(=O)[C@H]2CC(=O)NCCCCc1ccccc1	.	22	8.7	-	-	-	-	-	10
CN(C(=O)c1cccc(NC(=O)Cc2ccc(NC(=O)C3CCN(S(=O)(=O)c4cccc([N+](=O)[O-])c4)CC3)cc2)c1)C1CCC1	.	19.9	12.4	-	-	-	-	23.9	8.9
CCc1cccc2c(C(=O)CN3C(=O)NC(C)(c4cccc5ccccc45)C3=O)c[nH]c12 (configuration not stated)	-	30	9.6	-	-	-	-	28	16
